Screening results: PubChem BioAssay, several laboratories
Most compounds without a hit are left out; they make up all but 1.4% or so of the library.
CRFR2-BP ag: agonists of human CRF-binding protein/CRF-R2 receptor complex; HEK293 CRF-R2/CRF-BP, calcium dye fluorescence (FLIPR); percent of saturating CRF peptide response; activation, % at 13.2 µM; hit rate 0.46% among 350,000; AID 588473;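 active means activation of at least 50%, plus an integration ratio under a set limit after plate pattern correction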;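 further: plate controls were neutral control wells without compound for no effect and CRF at EC100 for full effect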
IDE act: boosts human insulin-degrading enzyme activity in HEK cells; FAbeta-B cleavage, fluorescence polarization; 0% vehicle, 100% cell-free pure enzyme wells; activation, % at 5.96 µM; hit rate 0.073% among 340,000; AID 493087;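 active means activation above the mean of all tested compounds plus 3 SD, set per screening campaign, cut at about 17% in these data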
Target sequence (P14735 whole entry, looked up): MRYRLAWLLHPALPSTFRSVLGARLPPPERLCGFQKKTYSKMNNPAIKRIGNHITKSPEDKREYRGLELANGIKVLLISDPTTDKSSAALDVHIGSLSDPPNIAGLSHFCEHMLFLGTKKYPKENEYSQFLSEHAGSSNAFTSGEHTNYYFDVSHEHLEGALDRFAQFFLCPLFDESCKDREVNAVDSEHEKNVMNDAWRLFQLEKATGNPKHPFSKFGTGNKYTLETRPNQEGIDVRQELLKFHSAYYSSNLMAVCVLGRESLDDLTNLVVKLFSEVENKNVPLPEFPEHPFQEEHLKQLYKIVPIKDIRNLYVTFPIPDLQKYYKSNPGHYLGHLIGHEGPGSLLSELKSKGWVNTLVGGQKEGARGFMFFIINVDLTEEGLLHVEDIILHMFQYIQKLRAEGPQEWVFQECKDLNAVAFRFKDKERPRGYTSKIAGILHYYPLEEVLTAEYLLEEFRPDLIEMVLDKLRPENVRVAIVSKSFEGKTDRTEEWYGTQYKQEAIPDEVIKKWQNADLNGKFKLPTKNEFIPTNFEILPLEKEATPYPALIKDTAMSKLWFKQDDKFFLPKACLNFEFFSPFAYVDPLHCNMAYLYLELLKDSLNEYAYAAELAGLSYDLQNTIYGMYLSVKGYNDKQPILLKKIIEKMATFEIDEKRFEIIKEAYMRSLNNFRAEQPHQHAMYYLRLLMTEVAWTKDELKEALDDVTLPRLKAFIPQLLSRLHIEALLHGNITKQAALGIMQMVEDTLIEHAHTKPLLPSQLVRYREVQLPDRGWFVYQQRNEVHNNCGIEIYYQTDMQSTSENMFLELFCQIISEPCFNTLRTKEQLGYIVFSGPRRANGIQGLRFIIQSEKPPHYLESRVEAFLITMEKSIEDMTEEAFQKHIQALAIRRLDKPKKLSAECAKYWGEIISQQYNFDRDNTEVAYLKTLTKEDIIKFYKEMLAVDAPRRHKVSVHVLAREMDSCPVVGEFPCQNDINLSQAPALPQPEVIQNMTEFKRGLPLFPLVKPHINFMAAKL
IDE cell inh: cellular human IDE inhibition | P14735 | HEK cells, FAbetaB cleavage, fluorescence polarization | inhibition, % at 5.59 µM | hit rate 0.41% among 320,000 | AID 434962;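 active means percent inhibition above the average of all tested compounds plus 3 SD, set per screening campaign, cut at about 16% in these data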;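 further: IDE supplied by intact live HEK cells; FP after avidin binding of uncleaved biotin substrate so inhibition keeps polarization high; 0% = DMSO wells and 100% = 60 µM reference IDE inhibitor Ii1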
HNF4A DNA FP: change in binding of human HNF4 alpha to DNA. P41235. HNF4a-FITC DNA binding, fluorescence polarization, 1 h. activity change, % at 10 µM. hit rate 0.3% among 360,000; in the data active means activity change above about 30%, passing the limit was not always enough
TPT1 inhibitor: C. albicans TPT1 enzyme inhibition; recombinant caTPT1, FP RNA substrate dephosphorylation; inhibition, % at 5 µM; hit rate 0.81% among 300,000; AID 1962;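 active means inhibition above the mean of all tested compounds plus 3 SD, set per screening campaign, cut at about 24% in these data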;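 further: plate controls were DMSO alone for no effect and ferristatin control at 100 nM for full effect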
* hit, by the source's call; / = not tested or not shown.

SMILES | CRFR2-BP ag | IDE act | IDE cell inh | HNF4A DNA FP | TPT1 inhibitor
Cc1cc(C)nc(NC(=O)NC(=O)c2ccccc2)n1 | 0.7 | 2.2 | -1.7 | 3.5 | -3.8
CCCCCCSc1cc(-c2nc3cnccn3c2NCCCC)ccc1OC | 7.1 | 19.8* | -0.7 | 11.2 | /
Cn1cccc1/C=C1\Cc2ccccc2C1=O | 4.8 | -4.9 | 6.3 | 15.8 | 23.0
COc1ccc(CCNC(=O)c2ccc(CS(=O)Cc3ccc(Cl)cc3)o2)cc1OC (configuration not stated) | 1.8 | 6.7 | -0.8 | -0.8 | 0.8
N#Cc1ccc(-c2ccc(F)cc2)nc1SCC(=O)Nc1sc2c(c1C#N)CCC2 | -0.4 | -0.6 | 7.3 | 6.4 | 26.1*
CCCC/C=C1/CCC(CN(C)C)C1=O (configuration not stated) | -3.2 | 2.5 | / | -0.7 | /
CCN(CC)c1ccc2cc(NC(=O)CCC(=O)O)c(=O)oc2c1 | 88.2* | -1.5 | 2.4 | -49.2 | -28.2
Cc1ccc(Nc2nc3ccccc3s2)cc1 | 0.1 | 2.3 | -5.7 | -3.1 | -0.9
Cc1ccc(C(=O)NCC(=O)OCC(=O)Nc2cc(S(=O)(=O)N3CCOCC3)ccc2C)cc1 | -0.9 | -5.4 | -3.2 | 0.7 | -0.9
Cc1sc2nc(CN3CCOCC3)nc(NS(=O)(=O)c3ccccc3)c2c1C | -1.1 | -1.6 | -1.9 | -3.2 | 5.6
CCOC(=O)C1=C(O)/C(=C/c2cn(CC(=O)NCC3CCCO3)c3ccccc23)SC1=Nc1ccc(C)cc1 (configuration not stated) | 60.9* | 8.6 | 3.4 | -10.3 | -14.9
COc1ccccc1N1C(=O)C(Cl)=C(Nc2ccccc2O)C1=O | 84.0* | -5.3 | / | 9.8 | /
CC(C)CCN1C(=O)c2cccc3c(N)ccc(c23)C1=O | 165.5* | 53.6* | -21.7 | -113.5 | -42.2
O=c1c2ccccc2nc(-c2ccc(Cl)c(Cl)c2)n1O | 54.6* | 4.8 | 1.0 | 0.1 | -2.0
CC(C)CSC1=NSC2=NC(=O)/C(=C\c3cccs3)C(=N)N12 | 70.4* | 8.5 | 2.7 | 9.7 | 2.2
Cc1ccc(-c2csc3nc(-c4ccncc4)[nH]c(=O)c23)cc1 | 9.6 | 11.0 | -3.6 | 77.3* | 2.3
CCCCn1nc2cc(C(=O)NCCCCc3ccccc3)ccc2c1OCC | 0.6 | 20.6* | 7.7 | -4.3 | -3.5
c1nc2n(n1)C1=C(CCCC1)C1(CCCCC1)N2 | -0.4 | 4.7 | 5.0 | -0.9 | 1.0
O=C(COc1ccc(F)cc1)N(Cc1cccs1)C1CCS(=O)(=O)C1 (configuration not stated) | 65.6* | 1.5 | -2.4 | 1.7 | 2.0
COCCN(C(=O)COC(=O)c1ccc2ccccc2c1)c1c(N)n(Cc2ccccc2)c(=O)[nH]c1=O | -1.9 | / | / | -0.5 | /
Nc1ccc2c3c(cccc13)C(=O)N(c1ccccc1)C2=O | 235.2* | -13.5 | / | -111.4 | /
O=C1NC[C@H](CCCCN2C[C@H](Cc3ccccc3)N(CCC3CCCCC3)C(=O)C2=O)N(CCc2ccc(O)cc2)C1=O | / | / | / | 1.1 | /
CCOC(=O)C1=C(Cc2ccc(C)cc2)C(=O)c2ccccc2C1=O | / | / | 7.3 | / | -4.3
CC1O[C@@H](OC2C(O)C(O)C(CO)O[C@H]2OC2C[C@]3(C)C(CC(O)C4[C@@H]([C@]5(C)CC[C@@H](C(C)(C)O)O5)CC[C@]43C)[C@@]3(C)CCC(O)C(C)(C)C23)C(O)C(O)C1O (some centres not stated) | 0.6 | 21.4* | 4.8 | -2.3 | /
O=C(NNC(=S)NC(=O)c1cccc([N+](=O)[O-])c1)c1ccc(Br)cc1 | 122.0* | 2.5 | 1.1 | -5.1 | 0.6
SMILES | CRFR2-BP ag | IDE act | IDE cell inh | HNF4A DNA FP | TPT1 inhibitor
CC(=O)c1cc(NC(=O)c2ccc(C)cc2)c(=O)oc1C | -1.5 | -1.1 | 8.9 | 3.1 | 3.2
O=C(Nc1cccc(C(F)(F)F)c1)c1ccc(Cn2cc(Br)cn2)o1 | 0.9 | -6.5 | 12.7 | 0.4 | -1.5
O=c1ccc2c(-c3ccccc3)c3ccc(O)cc3oc-2c1 | 177.8* | 51.5* | -26.1 | -98.6 | -10.8
Cc1cc(Cl)ccc1OC(C)C(=O)Nc1cccc(S(=O)(=O)N2CCOCC2)c1 (configuration not stated) | -0.5 | / | / | 0.3 | /
O=C(O)CCCNc1cc(N2CCC3(CC2)OCCO3)c2noc3c2c1C(=O)c1ccccc1-3 | / | / | -5.4 | / | -15.3
Cc1c(C(=O)Nc2ccccc2)sc2nc(-c3ccccc3)cn12 | 7.9 | -15.3 | 22.6* | 1.0 | -3.5
Cc1c(/C=N/NC(=O)C(NC(=O)c2ccc3c(c2)OCO3)C(C)C)c2ccccc2n1C (configuration not stated) | 96.4* | 0.7 | -5.9 | -3.1 | 1.1
COc1ccc2[nH]c(=O)c(CN(C3CCCCC3)C(c3nnnn3Cc3ccco3)C(C)C)cc2c1 (configuration not stated) | 26.3 | 1.2 | 1.2 | 54.3* | 57.5*
CCOc1ccc(-c2cc(C(=O)Nc3cccc(C(F)(F)F)c3)[nH]n2)c(C)c1 | / | / | / | -1.9 | /
O=C(NC[C@@H]1CCCO1)c1cccc2c1C(=O)c1ccc(N3CCOCC3)cc1S2(=O)=O | 2.0 | 3.3 | 3.2 | 20.9 | /
CC(=O)Nc1ccc(N2S(=O)(=O)c3ccccc3S2(=O)=O)cc1 | 1.3 | 20.3* | -0.5 | 3.1 | 1.9
CC(C)Cc1ccc([C@H](C)C(=O)O)cc1 | 0.2 | 6.5 | 0.7 | / | -1.9
CN(C)CCNC(=O)c1cccc(-c2cc(NC=O)c3ncc(-c4cccc(C(F)(F)F)c4)n3c2)c1 | / | / | / | 10.0 | /
CCCCCC1NC(=O)NC1CCCCCC(=O)O (configuration not stated) | 0.6 | -8.1 | 3.6 | 4.4 | -4.5
Cc1cccc(N2CCC(N=CN(C)C)=N2)c1 | -1.4 | 2.6 | 5.9 | 2.5 | -2.2
Oc1ccc(C2C=C(c3ccc(F)cc3)Nc3ncnn32)cc1 (configuration not stated) | 40.7 | -2.0 | / | -6.8 | /
CCS(=O)(=O)N1N=C(c2ccc(NS(C)(=O)=O)cc2)CC1c1ccccc1 (configuration not stated) | -1.2 | -0.2 | 8.3 | 86.3* | 6.8
Fc1ccc(C2=CC(c3ccc(Br)o3)n3ncnc3N2)cc1 (configuration not stated) | 192.4* | -67.1 | 91.8* | -114.6 | -68.6
CCCOc1ccc(C(=O)NNC(=S)NC(=O)c2ccco2)cc1 | 137.2* | 0.5 | 10.1 | -1.9 | 1.2
COc1cccc(C2=CC(c3ccccc3)n3nnnc3N2)c1 (configuration not stated) | 1.1 | -0.8 | -0.8 | -4.3 | 0.8
COC(=O)c1ccc(Nc2cc(C)nc(-c3ccccc3O)n2)cc1 | 16.1 | 3.6 | 3.2 | 37.2* | -3.9
Cc1ccc(NC(=O)c2ncn(CCCNCC3CCCCC3)n2)cc1C | -1.3 | / | / | -2.7 | /
Cc1ccccc1C(=O)NNC(=S)NC(=O)COc1ccccc1 | 129.1* | -3.5 | 2.1 | 3.8 | -1.6
CN(C)S(=O)(=O)c1cccc(NC(=O)c2cccc(S(=O)(=O)N3CCc4ccccc43)c2)c1 | 0.2 | 1.6 | -2.2 | -0.3 | /
N#Cc1ccccc1COC(=O)c1ccc(Br)o1 | -2.9 | 4.0 | 3.2 | -1.1 | 0.4
C[C@@H]1NC(=O)N[C@@H]1CCCCCC(=O)O | 0.7 | 51.2* | -17.2 | -1.6 | -0.8
COc1ccc(OC)c(Nc2nc(-c3sc(NC(=O)c4ccccc4)nc3C)cs2)c1 | / | / | 0.5 | / | 35.8*
CCCC(C(=O)Nc1ccc(S(=O)(=O)N2CCCC2)cc1)c1ccccc1 (configuration not stated) | 8.3 | 0.8 | -2.9 | -1.1 | -2.1
